# Experimental data taken from the supplement of paper PMC6992640.
# Test system: UCD52 (cells of a triple-negative basal-like breast cancer xenograft)
# Experiment: cell viability of combination (% of vehicle); higher = less cytotoxic
# Details: 1 µM; 72 h; partner dose: 10 nM
# Description: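 PDX cells were treated for 72 h with each drug at 1 µM plus afatinib (10 nM; 1 µM for WHIM30). Luciferase viability is expressed as percent of vehicle.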
row,SMILES,cell viability of combination
1,Clc1ccc(COC(Cn2ccnc2)c2ccc(Cl)cc2Cl)c(Cl)c1.O=[N+]([O-])O (stereo not given) [Miconazole Nitrate] + CN(C)C/C=C/C(=O)Nc1cc2c(Nc3ccc(F)c(Cl)c3)ncnc2cc1O[C@H]1CCOC1 [Afatinib],76.3
2,CNC(=O)c1cc(Oc2ccc(NC(=O)Nc3ccc(Cl)c(C(F)(F)F)c3)c(F)c2)ccn1 [Regorafenib] + CN(C)C/C=C/C(=O)Nc1cc2c(Nc3ccc(F)c(Cl)c3)ncnc2cc1O[C@H]1CCOC1 [Afatinib],55.9
3,CO[C@H]1C[C@@H]2CC[C@@H](C)[C@@](O)(O2)C(=O)C(=O)N2CCCC[C@H]2C(=O)O[C@H]([C@H](C)C[C@@H]2CC[C@@H](OC(=O)C(C)(CO)CO)[C@H](OC)C2)CC(=O)[C@H](C)/C=C(\C)[C@@H](O)[C@@H](OC)C(=O)[C@H](C)C[C@H](C)/C=C/C=C/C=C/1C [Temsirolimus] + CN(C)C/C=C/C(=O)Nc1cc2c(Nc3ccc(F)c(Cl)c3)ncnc2cc1O[C@H]1CCOC1 [Afatinib],40.4
4,CC1(C)CCC(c2ccc(Cl)cc2)=C(CN2CCN(c3ccc(C(=O)NS(=O)(=O)c4ccc(NC(CCN5CCOCC5)CSc5ccccc5)c(S(=O)(=O)C(F)(F)F)c4)cc3)CC2)C1 (stereo not given) [ABT-263 (Navitoclax)] + CN(C)C/C=C/C(=O)Nc1cc2c(Nc3ccc(F)c(Cl)c3)ncnc2cc1O[C@H]1CCOC1 [Afatinib],38
5,COC(=O)C1=C(C)NC(C)=C(C(=O)OCCN(C)Cc2ccccc2)C1c1cccc([N+](=O)[O-])c1.Cl (stereo not given) [Nicardipine HCl] + CN(C)C/C=C/C(=O)Nc1cc2c(Nc3ccc(F)c(Cl)c3)ncnc2cc1O[C@H]1CCOC1 [Afatinib],69.6
6,CC(C)C1=CC(=C2NNC(=O)N2c2ccc3c(ccn3C)c2)C(=O)C=C1O [Ganetespib (STA-9090)] + CN(C)C/C=C/C(=O)Nc1cc2c(Nc3ccc(F)c(Cl)c3)ncnc2cc1O[C@H]1CCOC1 [Afatinib],30.9
7,CC[C@@]1(O)C(=O)OCc2c1cc1n(c2=O)Cc2cc3c(CN(C)C)c(O)ccc3nc2-1 [Topotecan] + CN(C)C/C=C/C(=O)Nc1cc2c(Nc3ccc(F)c(Cl)c3)ncnc2cc1O[C@H]1CCOC1 [Afatinib],76.4
8,CC(C)CC(NC(=O)CNC(=O)c1cc(Cl)ccc1Cl)B(O)O (stereo not given) + CN(C)C/C=C/C(=O)Nc1cc2c(Nc3ccc(F)c(Cl)c3)ncnc2cc1O[C@H]1CCOC1 [Afatinib],18.1
9,CC(C)CC(NC(=O)C(CCc1ccccc1)NC(=O)CN1CCOCC1)C(=O)NC(Cc1ccccc1)C(=O)NC(CC(C)C)C(=O)C1(C)CO1 (stereo not given) [Carfilzomib (PR-171)] + CN(C)C/C=C/C(=O)Nc1cc2c(Nc3ccc(F)c(Cl)c3)ncnc2cc1O[C@H]1CCOC1 [Afatinib],13.1
10,O=C(NC1CCN(CCCCC2(C(=O)NCC(F)(F)F)c3ccccc3-c3ccccc32)CC1)c1ccccc1-c1ccc(C(F)(F)F)cc1 [Lomitapide] + CN(C)C/C=C/C(=O)Nc1cc2c(Nc3ccc(F)c(Cl)c3)ncnc2cc1O[C@H]1CCOC1 [Afatinib],43.9
11,CC1=CC(=O)c2ccccc2C1=O [Menadione] + CN(C)C/C=C/C(=O)Nc1cc2c(Nc3ccc(F)c(Cl)c3)ncnc2cc1O[C@H]1CCOC1 [Afatinib],74.6
12,Cc1c(-c2ccc(O)cc2)n(Cc2ccc(OCCN3CCCCCC3)cc2)c2ccc(O)cc12.Cl [Bazedoxifene HCl] + CN(C)C/C=C/C(=O)Nc1cc2c(Nc3ccc(F)c(Cl)c3)ncnc2cc1O[C@H]1CCOC1 [Afatinib],69.7
13,COc1cccc2c1C(=O)c1c(O)c3c(c(O)c1C2=O)C[C@@](O)(C(C)=O)C[C@@H]3O[C@H]1C[C@H](N)[C@H](O)[C@H](C)O1.Cl [Daunorubicin HCl] + CN(C)C/C=C/C(=O)Nc1cc2c(Nc3ccc(F)c(Cl)c3)ncnc2cc1O[C@H]1CCOC1 [Afatinib],20.8
14,CCOc1cc2ncc(C#N)c(Nc3ccc(OCc4ccccn4)c(Cl)c3)c2cc1NC(=O)C=CCN(C)C [Neratinib (HKI-272)] + CN(C)C/C=C/C(=O)Nc1cc2c(Nc3ccc(F)c(Cl)c3)ncnc2cc1O[C@H]1CCOC1 [Afatinib],50.9
15,CC(C)C(=O)OCC(=O)[C@@]12O[C@H](C3CCCCC3)O[C@@H]1C[C@H]1[C@@H]3CCC4=CC(=O)C=C[C@]4(C)[C@H]3[C@@H](O)C[C@@]12C [Ciclesonide] + CN(C)C/C=C/C(=O)Nc1cc2c(Nc3ccc(F)c(Cl)c3)ncnc2cc1O[C@H]1CCOC1 [Afatinib],99.5
16,CN(C(=O)CN(CCO)CC(=O)N(C)C(C)(C)Cc1ccccc1)C(C)(C)Cc1ccccc1 [Oxethazaine] + CN(C)C/C=C/C(=O)Nc1cc2c(Nc3ccc(F)c(Cl)c3)ncnc2cc1O[C@H]1CCOC1 [Afatinib],62.9
17,CCCCCCCCc1ccc(CCC(N)(CO)CO)cc1.Cl [Fingolimod (FTY720)] + CN(C)C/C=C/C(=O)Nc1cc2c(Nc3ccc(F)c(Cl)c3)ncnc2cc1O[C@H]1CCOC1 [Afatinib],69.9
18,C=C1C(=CC=C2CCCC3(C)C2CCC3C(C)C=CC(C)C(C)C)CC(O)CC1O (stereo not given) [Doxercalciferol] + CN(C)C/C=C/C(=O)Nc1cc2c(Nc3ccc(F)c(Cl)c3)ncnc2cc1O[C@H]1CCOC1 [Afatinib],47.6
19,CCCCc1oc2ccc(NS(C)(=O)=O)cc2c1C(=O)c1ccc(OCCCN(CCCC)CCCC)cc1.Cl [Dronedarone HCl] + CN(C)C/C=C/C(=O)Nc1cc2c(Nc3ccc(F)c(Cl)c3)ncnc2cc1O[C@H]1CCOC1 [Afatinib],63.6
20,CC(O)C(=O)O.CCOc1ccc2nc3cc(N)ccc3c(N)c2c1.O [Ethacridine lactate monohydrate] + CN(C)C/C=C/C(=O)Nc1cc2c(Nc3ccc(F)c(Cl)c3)ncnc2cc1O[C@H]1CCOC1 [Afatinib],70.5

row,SMILES,cell viability of combination
1,CCOc1nc2cccc(C(=O)OC(C)OC(=O)OC3CCCCC3)c2n1Cc1ccc(-c2ccccc2-c2nn[nH]n2)cc1 (stereo not given) [Candesartan Cilexetil] + CN(C)C/C=C/C(=O)Nc1cc2c(Nc3ccc(F)c(Cl)c3)ncnc2cc1O[C@H]1CCOC1 [Afatinib],74.5
2,CCCCCCCCCCCC1=C(O)C(=O)C=C(O)C1=O [Embelin] + CN(C)C/C=C/C(=O)Nc1cc2c(Nc3ccc(F)c(Cl)c3)ncnc2cc1O[C@H]1CCOC1 [Afatinib],67.8
3,CC1CC(=O)NN=C1c1ccc(NN=C(C#N)C#N)cc1 (stereo not given) [Levosimendan] + CN(C)C/C=C/C(=O)Nc1cc2c(Nc3ccc(F)c(Cl)c3)ncnc2cc1O[C@H]1CCOC1 [Afatinib],75
4,Cc1ccc(-n2[nH]c(C)c(NN=C3C=CC=C(c4cccc(C(=O)O)c4)C3=O)c2=O)cc1C [Eltrombopag] + CN(C)C/C=C/C(=O)Nc1cc2c(Nc3ccc(F)c(Cl)c3)ncnc2cc1O[C@H]1CCOC1 [Afatinib],77.1
5,Cc1cccc(CN2CCN(C(c3ccccc3)c3ccc(Cl)cc3)CC2)c1.Cl.Cl (stereo not given) [Meclizine 2HCl] + CN(C)C/C=C/C(=O)Nc1cc2c(Nc3ccc(F)c(Cl)c3)ncnc2cc1O[C@H]1CCOC1 [Afatinib],68.6
6,COc1ccccc1OCCNCC(O)COc1cccc2[nH]c3ccccc3c12 (stereo not given) [Carvedilol] + CN(C)C/C=C/C(=O)Nc1cc2c(Nc3ccc(F)c(Cl)c3)ncnc2cc1O[C@H]1CCOC1 [Afatinib],59.2
7,COc1ccc(C[C@H](N)C(=O)N[C@@H]2[C@H](O)[C@H](n3cnc4c(N(C)C)ncnc43)O[C@@H]2CO)cc1.Cl.Cl [Puromycin dihydrochloride] + CN(C)C/C=C/C(=O)Nc1cc2c(Nc3ccc(F)c(Cl)c3)ncnc2cc1O[C@H]1CCOC1 [Afatinib],18.2
8,Cl.Fc1ccc(C2CCNCC2COc2ccc3c(c2)OCO3)cc1 (stereo not given) [Paroxetine HCl] + CN(C)C/C=C/C(=O)Nc1cc2c(Nc3ccc(F)c(Cl)c3)ncnc2cc1O[C@H]1CCOC1 [Afatinib],60.4
9,CCN(CC)CCNC(=O)c1c(C)[nH]c(C=C2C(=O)Nc3ccc(F)cc32)c1C.O=C(O)CC(O)C(=O)O [Sunitinib malate] + CN(C)C/C=C/C(=O)Nc1cc2c(Nc3ccc(F)c(Cl)c3)ncnc2cc1O[C@H]1CCOC1 [Afatinib],43.6
10,CC[C@@H]1/C=C(\C)C[C@H](C)C[C@H](OC)[C@H]2O[C@@](O)(C(=O)C(=O)N3CCCC[C@H]3C(=O)O[C@H](/C(C)=C/[C@@H]3CC[C@H](Cl)[C@H](OC)C3)[C@H](C)[C@@H](O)CC1=O)[C@H](C)C[C@@H]2OC [Pimecrolimus] + CN(C)C/C=C/C(=O)Nc1cc2c(Nc3ccc(F)c(Cl)c3)ncnc2cc1O[C@H]1CCOC1 [Afatinib],70.7
11,Cc1c(C(=O)NN2CCCCC2)nn(-c2ccc(Cl)cc2Cl)c1-c1ccc(Cl)cc1 [Rimonabant] + CN(C)C/C=C/C(=O)Nc1cc2c(Nc3ccc(F)c(Cl)c3)ncnc2cc1O[C@H]1CCOC1 [Afatinib],75
12,CC(C)CC(NC(=O)C(NC(=O)c1cccc(-c2ccccc2)n1)C(C)O)B(O)O (stereo not given) + CN(C)C/C=C/C(=O)Nc1cc2c(Nc3ccc(F)c(Cl)c3)ncnc2cc1O[C@H]1CCOC1 [Afatinib],18.9
13,CO[C@H]1C[C@@H]2CC[C@@H](C)[C@@](O)(O2)C(=O)C(=O)N2CCCC[C@H]2C(=O)O[C@H]([C@H](C)C[C@@H]2CC[C@@H](O)[C@H](OC)C2)CC(=O)[C@H](C)/C=C(\C)[C@@H](O)[C@@H](OC)C(=O)[C@H](C)C[C@H](C)/C=C/C=C/C=C/1C [Rapamycin (Sirolimus)] + CN(C)C/C=C/C(=O)Nc1cc2c(Nc3ccc(F)c(Cl)c3)ncnc2cc1O[C@H]1CCOC1 [Afatinib],42.5
14,COc1cc(Nc2c(C#N)cnc3cc(OCCCN4CCN(C)CC4)c(OC)cc23)c(Cl)cc1Cl [Bosutinib (SKI-606)] + CN(C)C/C=C/C(=O)Nc1cc2c(Nc3ccc(F)c(Cl)c3)ncnc2cc1O[C@H]1CCOC1 [Afatinib],25.9
15,CC(C)(C)c1ccc(C(O)CCCN2CCC(C(O)(c3ccccc3)c3ccccc3)CC2)cc1 (stereo not given) [Terfenadine] + CN(C)C/C=C/C(=O)Nc1cc2c(Nc3ccc(F)c(Cl)c3)ncnc2cc1O[C@H]1CCOC1 [Afatinib],59.1
16,Cl.Nc1ccn(C2OC(CO)C(O)C2O)c(=O)n1 (stereo not given) [Cytarabine hydrochloride] + CN(C)C/C=C/C(=O)Nc1cc2c(Nc3ccc(F)c(Cl)c3)ncnc2cc1O[C@H]1CCOC1 [Afatinib],72.2
17,CNC1CCC(c2ccc(Cl)c(Cl)c2)c2ccccc21.Cl (stereo not given) [Sertraline HCl] + CN(C)C/C=C/C(=O)Nc1cc2c(Nc3ccc(F)c(Cl)c3)ncnc2cc1O[C@H]1CCOC1 [Afatinib],56.4
18,CC(CCC(=O)O)C1CCC2C3CCC4CC(O)CCC4(C)C3CCC12C (stereo not given) [Lithocholic Acid] + CN(C)C/C=C/C(=O)Nc1cc2c(Nc3ccc(F)c(Cl)c3)ncnc2cc1O[C@H]1CCOC1 [Afatinib],52.6
19,CC(O)C(=O)O.CC(O)C(=O)O.CN1CCN(c2ccc3c(c2)NC(=C2C(=O)N=c4cccc(F)c4=C2N)N3)CC1 [Dovitinib Dilactic acid] + CN(C)C/C=C/C(=O)Nc1cc2c(Nc3ccc(F)c(Cl)c3)ncnc2cc1O[C@H]1CCOC1 [Afatinib],56.7
20,CN(C)CC=CC(=O)Nc1cc2c(Nc3ccc(F)c(Cl)c3)ncnc2cc1OC1CCOC1 (stereo not given) [Afatinib (BIBW2992)] + CN(C)C/C=C/C(=O)Nc1cc2c(Nc3ccc(F)c(Cl)c3)ncnc2cc1O[C@H]1CCOC1 [Afatinib],21.3
